VLA-4 inh: inhibition in a human VLA-4 binding assay; P13612; VLA-4 expressing cells, ligand binding flow cytometry; inhibition, % (about 7 µM as worked out from the volumes in the protocol); 0.2% of 330,000 active; in the data active = inhibition above about 50%
Target sequence (P13612 whole entry, looked up): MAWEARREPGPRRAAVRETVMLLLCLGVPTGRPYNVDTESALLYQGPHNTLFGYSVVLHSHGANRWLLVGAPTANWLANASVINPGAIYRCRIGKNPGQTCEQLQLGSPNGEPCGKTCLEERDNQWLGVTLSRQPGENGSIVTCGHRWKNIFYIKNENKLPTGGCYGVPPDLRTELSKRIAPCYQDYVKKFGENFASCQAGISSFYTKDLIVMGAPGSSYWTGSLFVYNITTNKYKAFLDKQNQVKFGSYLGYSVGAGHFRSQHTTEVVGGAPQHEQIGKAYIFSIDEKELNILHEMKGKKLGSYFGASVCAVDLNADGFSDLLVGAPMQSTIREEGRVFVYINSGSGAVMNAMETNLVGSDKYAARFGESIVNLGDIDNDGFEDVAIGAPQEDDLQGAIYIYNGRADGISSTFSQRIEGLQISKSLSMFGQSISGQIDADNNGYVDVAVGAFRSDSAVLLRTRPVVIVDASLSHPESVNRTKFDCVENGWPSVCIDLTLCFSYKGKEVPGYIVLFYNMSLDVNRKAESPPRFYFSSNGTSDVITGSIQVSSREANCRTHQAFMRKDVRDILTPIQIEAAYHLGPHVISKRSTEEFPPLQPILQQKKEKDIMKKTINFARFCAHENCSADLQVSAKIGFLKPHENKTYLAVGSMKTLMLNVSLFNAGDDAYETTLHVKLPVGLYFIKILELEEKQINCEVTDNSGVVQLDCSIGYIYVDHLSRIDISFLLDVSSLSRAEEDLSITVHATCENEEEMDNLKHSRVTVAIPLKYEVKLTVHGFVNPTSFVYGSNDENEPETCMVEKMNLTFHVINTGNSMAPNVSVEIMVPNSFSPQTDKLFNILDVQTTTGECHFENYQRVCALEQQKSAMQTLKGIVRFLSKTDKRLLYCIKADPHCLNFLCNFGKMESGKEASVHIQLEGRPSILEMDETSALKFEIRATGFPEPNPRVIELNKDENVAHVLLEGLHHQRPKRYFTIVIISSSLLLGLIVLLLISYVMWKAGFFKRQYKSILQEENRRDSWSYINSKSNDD
A3A deaminase: human APOBEC3A DNA deaminase inhibition. recombinant A3A, FAM/TAMRA ssDNA deamination fluorescence. P31941. 0.41% of 330,000 active. inhibition, % at 20 µM;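 active = at least 40% inhibition at 20 µM here, with at most 30% in a related deaminase screen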;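 note: plate controls were A3A with DMSO for no effect and wells lacking A3A enzyme for full effect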
beta cell repl: induces beta-cell replication in MIN6 cells; MIN6 cells proliferation, ATPlite luminescence, 48 h; cells starved in 0.2% serum; 100% = growth in 10% serum; proliferation, % at 10 µM; 0.29% of 330,000 active;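 active = compounds whose signal lies at least 3.5 SD above the mean of all wells on their plate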;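 note: 0% = DMSO-treated cells in low-serum medium and 100% = 10% serum control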
CendR NRP1 mod: alters CendR peptide binding to human NRP-1; FAM-RPARPAR peptide binding to NRP-1, fluorescence polarization; O14786; AID 602438; inhibition, % at 25 µM; 0.85% of 360,000 active;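 active = inhibition or corrected inhibition above about 18%, plus a signal ratio from 0.5 to 1.5, limit read from the data, passing the limit was not always enough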
APOBEC3G inh: inhibitors of human APOBEC3G DNA deaminase. inhibition, % at 20 µM. AID 493012. recombinant A3G, ssDNA deamination FAM/TAMRA fluorescence. 0.28% of 330,000 active;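 active = inhibition of at least 40% at 20 µM, with no more than 30% in the related APOBEC3A deaminase screen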;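 note: plate controls were DMSO wells with A3G for no effect and wells lacking A3G enzyme for full effect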
An asterisk follows results filed as active; / = not tested or not shown; ! = not active in a repeat. Rows were chosen to be rich in hits. Some 1.8% of all compounds tested hit in one or more screens of this group.

SMILES	VLA-4 inh	A3A deaminase	beta cell repl	CendR NRP1 mod	APOBEC3G inh
O=c1[nH]c2cc(Cl)c(Br)cc2o1	/	/	/	-0.2	/
COc1cc2nc(CN3CCN(S(=O)(=O)c4cc(C)ccc4C)CC3)[nH]c(=O)c2cc1OC	-5.8	0.3	3.7	3.6	-4.3
Cc1ccc(NC(=O)CN2C(=O)N/C(=C/c3cc(C)n(-c4ccc(C(=O)O)cc4)c3C)C2=O)cc1	/	/	/	-63.9	/
O=C(O)c1cc(S(=O)(=O)N2CCCCC2)ccc1N1CCCCC1	-1.5	-5.9	-5.4	-10.6	-7.0
Cc1ccc(S(=O)(=O)N(C)C)cc1NC(=O)CSc1nc2ncc(Cl)cc2[nH]1	/	-2.1	2.0	-12.1	-9.2
COc1cc2cc(Oc3ccc4ccc(=O)oc4c3)c(=O)oc2cc1OC(=O)/C=C/c1ccccc1	-8.8	-60.5	-5.8	26.6*	-117.9
Cc1ccc(-n2nc3c(c2NC(=O)CC(C)C)CS(=O)(=O)C3)c(C)c1	14.2	-1.6	0.1	-0.5	-5.1
Cc1ccc(S(=O)(=O)N(C)C)cc1NC(=O)COC(=O)COc1ccc2c(c1)CCC2	29.5	-1.4	5.4	-8.6	-8.3
Cc1ccc(C(=O)COC(=O)CCNS(=O)(=O)c2ccccc2F)cc1	5.2	0.1	-2.4	3.4	-1.7
O=C(Nc1cccc2c1CCCC2)c1cc(C2CCCCN2C(=O)CCCc2ccccc2)on1 (centres undefined)	/	/	/	52.2*	/
COc1cc(/C=c2\sc3nc(=O)c(-c4ccccc4)nn3c2=O)ccc1OCCC(C)C	-0.9	/	/	40.0*	/
CCn1c(SCC(=O)Nc2nccs2)nnc1-c1ccc(C)cc1	3.9	-1.9	-2.4	-4.3	-7.3
Cc1cc(Br)cn2c(Cc3ccsc3)c(C(C)(C)C)nc12	/	/	/	48.6*	/
COC(=O)c1ccc(CSc2ccc3nnc(-c4ccc(F)cc4)n3n2)o1	-7.7	-0.6	3.5	5.1	-1.1
COc1cccc(-c2sc3ccc(OC)cc3c2-c2ccc(C(N)=O)cc2)c1	26.4	-3.3	-3.6	12.3	-10.1
N/C(CSc1ccc(Cl)cc1)=N\S(=O)(=O)c1ccc(Cl)cc1	10.3	2.2	-1.4	28.8*	9.9
Cc1cc(C)n(-c2nnc3n2N=C(c2c[nH]c4ccccc24)CS3)n1	7.2	-2.1	-2.7	23.0*	-5.6
CCc1n[nH]c(=S)n1/N=C/c1cc(OC)cc([N+](=O)[O-])c1O	4.5	0.6	2.0	47.0*	14.1
CC(C)c1nnc(NC(=O)COc2ccc3c(c2)OCO3)s1	14.1	-2.4	-1.8	-5.3	-15.0
CC(C)=CC(=O)N1CCCC(N2CCN(c3ccc(F)cc3)CC2)C1 (centres undefined)	15.4	-6.9	2.9	2.6	-4.2
O=C(Nc1ccc2c(c1)CCC2)c1ccc(F)c(S(=O)(=O)N2CCOCC2)c1	10.5	0.5	-2.2	25.3*	-11.6
COC(=O)c1nc2n(n1)C(c1ccc(OC)c(OC)c1OC)C1=C(CCCC1=O)N2 (centres undefined)	-5.1	1.0	-1.0	17.6*	2.9
COc1cc2c(C#N)c(N3CCCC3)nc(N)c2c(N)n1	-6.3	-3.4	-1.5	30.5*!	-12.5
Cc1ccc2cc(C#N)c(SCC(=O)N3CCCc4ccccc43)nc2c1C	12.8	-6.4	-3.4	23.5*	-5.5
CC(NCC(=O)NCC(=O)Nc1ccc(F)cc1)c1cccc(C(F)(F)F)c1 (centres undefined)	-1.5	-2.2	1.4	-3.9	-4.9
SMILES	VLA-4 inh	A3A deaminase	beta cell repl	CendR NRP1 mod	APOBEC3G inh
CCOC(=O)c1ccc(NC(=O)CN2CCc3ccccc3C2)cc1	1.6	-0.9	-2.6	38.2*	-3.5
Cc1nc(-c2ccc(F)cc2)c(CC(=O)Nc2ccc(C)c(S(=O)(=O)N3CCOCC3)c2)s1	3.0	-1.1	-2.5	9.1	-6.9
COc1cc(NC(=O)c2cccc(NC3=NC4CS(=O)(=O)CC4S3)c2)cc(OC)c1OC (centres undefined)	-4.2	-7.3	-4.4	-9.9	-8.2
O=C(O)c1cccc(N2C(=O)c3cc([N+](=O)[O-])cc4cc([N+](=O)[O-])cc(c34)C2=O)c1	-28.0	50.0	0.6	26.5*	39.6
CCSc1nnc(-c2cnn(-c3ccccc3)c2-n2cccc2)n1C	0.2	-3.6	-1.3	43.5*	-5.8
CNC(=S)NN(c1ccccc1)c1ccccc1	-4.0	-1.5	3.3	43.8*	-3.1
CCOc1ccc(C(=O)NC(C(=O)NCCc2ccc(OC(F)F)cc2)C(C)C)cc1 (centres undefined)	-7.7	2.8	-2.3	23.1*	-0.6
COc1ccc(Cl)cc1C(=O)NNC(=O)c1ccncc1	-0.7	-6.3	-3.5	-3.8	-7.3
O=C(COC(=O)Cn1cnc2ccccc21)Nc1ccc(Br)cc1	/	/	/	31.7*	/
